Assay results as given in PubChem BioAssay AID1159580 (chemical genetic matrix, 2015).
Among all 5,500 compounds or so, about 2,000 (36%) were called active. Inconclusive results (about 18%) are left out. Cut-off read from the data, not from the text of the source: active = normalized growth mostly below about 0.91 (no sharp cut-off); inconclusive = no clear call, values can overlap the other calls; inactive = mostly above about 0.92. The list shows a part of the results.

Experiment: chemical genetic growth profiling, strain panel (AID 1159580);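 note: tested at 20 µM; growth read once vehicle control cultures reached saturation at 30 °C; 1 = growth at the plate median or of vehicle wells; lower values mean less growth of the strain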
Details: S. cerevisiae deletion strains, growth OD

Measured: normalized growth

CC1(C)C(=O)C=CC2(C)C3CCC4(C)C(c5ccoc5)CC5OC54C3C(O)CC12 (stereo unspecified)
inactive: locus YAL013W, strain DEP1, active compounds read low 0.975 | locus YBR021W, strain FUR4, active compounds read low 0.985 | locus YBR229C, strain ROT2, active compounds read low 0.995 | locus YCL029C, strain bik1, active compounds read low 1.01 | locus YDL035C, strain GPR1, active compounds read low 0.942 | locus YDL074C, strain BRE1, active compounds read low 0.862 | locus YDL101C, strain DUN1, active compounds read low 0.958 | locus YDL134C, strain PPH21, active compounds read low 0.945 | locus YDL185W, strain tfp1, active compounds read low 1.02 | locus YDL192W, strain arf1, active compounds read low 0.986 | locus YDR101C, strain arx1, active compounds read low 0.98 | locus YDR162C, strain NBP2, active compounds read low 0.882 | locus YDR318W, strain mcm21, active compounds read low 0.992 | locus YDR388W, active compounds read low 1.02 | locus YDR502C, strain sam2, active compounds read low 1.01 | locus YER110C, active compounds read low 1.03 | locus YER155C, strain BEM2, active compounds read low 0.988 | locus YER167W, strain BCK2, active compounds read low 0.961 | locus YGL078C, strain dbp3, active compounds read low 1.02 | locus YGL086W, strain mad1, active compounds read low 0.975 | locus YGL248W, strain PDE1, active compounds read low 0.958 | locus YGR135W, strain pre9, active compounds read low 0.984 | locus YGR229C, strain SMI1, active compounds read low 0.868 | locus YGR252W, strain gcn5, active compounds read low 0.981 | locus YHR030C, strain SLT2, active compounds read low 1 | locus YHR079C, strain IRE1 (second series), active compounds read low 1.02 | locus YHR094C, strain hxt1, active compounds read low 1.02 | locus YHR129C, strain ARP1, active compounds read low 0.977 | locus YHR200W, strain rpn10, active compounds read low 0.993 | locus YIL066C, strain RNR3, active compounds read low 0.926 | locus YIL073C, strain SPO22, active compounds read low 0.999 | locus YIL125W, strain kgd1, active compounds read low 0.999 | locus YIR030C, strain dcg1, active compounds read low 1.01 | locus YJL095W, strain BCK1, active compounds read low 0.884 | locus YJL134W, strain LCB3, active compounds read low 0.992 | locus YJL168C, strain set2, active compounds read low 1.01 | locus YJL187C, strain SWE1 (second series), active compounds read low 0.955 | locus YJR075W, strain HOC1, active compounds read low 0.981 | locus YKL009W, strain mrt4, active compounds read low 1.01 | locus YKL068W, active compounds read low 1.01 | locus YKL085W, strain MDH1 (second series), active compounds read low 1 | locus YKL085W, strain MDH1, active compounds read low 1 | locus YKR001C, strain vps1, active compounds read low 0.984 | locus YLR039C, strain RIC1, active compounds read low 0.785 | locus YLR058C, strain SHM2, active compounds read low 0.975 | locus YLR102C, strain apc9, active compounds read low 1.01 | locus YLR268W, strain sec22, active compounds read low 0.987 | locus YLR330W, strain CHS5, active compounds read low 0.965 | locus YLR371W, strain rom2, active compounds read low 1 | locus YLR418C, strain cdc73, active compounds read low 0.951 | locus YML016C, strain PPZ1, active compounds read low 0.993 | locus YML032C, strain rad52, active compounds read low 1 | locus YML124C, strain tub3, active compounds read low 1.01 | locus YMR078C, strain ctf18, active compounds read low 1 | locus YMR223W, strain ubp8, active compounds read low 0.993 | locus YMR307W, strain GAS1, active compounds read low 0.842 | locus YNL067W, strain RPL9B, active compounds read low 0.978 | locus YNL128W, strain TEP1, active compounds read low 0.972 | locus YNL153C, strain GIM3, active compounds read low 0.983 | locus YNL233W, strain BNI4, active compounds read low 0.938 | locus YNL250W, strain rad50, active compounds read low 1.02 | locus YNL271C, strain bni1, active compounds read low 1.01 | locus YNL298W, strain CLA4, active compounds read low 1.03 | locus YNL307C, strain MCK1, active compounds read low 1 | locus YNR052C, strain pop2, active compounds read low 0.995 | locus YOL006C, strain TOP1, active compounds read low 0.956 | locus YOL012C, strain htz1 1.23 | locus YOL147C, strain pex11, active compounds read low 1 | locus YOR061W, strain CKA2, active compounds read low 0.979 | locus YOR069W, strain VPS5, active compounds read low 0.989 | locus YOR136W, strain idh2, active compounds read low 1.02 | locus YOR144C, strain elg1, active compounds read low 1.01 | locus YOR184W, strain ser1, active compounds read low 0.886 | locus YOR316C, strain cot1, active compounds read low 1.02 | locus YPL055C, strain LGE1, active compounds read low 0.928 | locus YPL241C, strain CIN2, active compounds read low 0.995 | locus YPR119W, strain clb2, active compounds read low 1.02 | locus YPR141C, strain kar3, active compounds read low 1.01 | locus YPR163C, strain tif3, active compounds read low 1.02 | locus YPR167C, strain met16, active compounds read low 1 | strain wtn01, active compounds read low 0.993
